# Compound activity deposited in PubChem by several laboratories.
# M18AAP inhibitor – PfM18AAP inhibitors, malaria aminopeptidase, primary screen, biochemical, QFRET, recombinant enzyme; H-Glu-NHMec fluorogenic cleavage; inhibition, % at 7.35 µM; hit rate 1.2% among 290,000; AID 1822, 2009;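 active means inhibition above the campaign mean inhibition over all tested compounds plus 3 SD, cut at about 28% in these data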;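 further: 0% = plate median of test compound wells and 100% = 2 mM ZnCl2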
# Mot1-301 SUMO – yeast Mot1-301 growth rescue at high temperature, primary screen, SUMOylation pathway inhibitor project, S. cerevisiae, ATP luminescence, 38.5C. hit rate 1% among 320,000. S. cerevisiae Mot1-301 growth rescue; percent above DMSO median, 100 means doubled. growth rescue, % at 18.8 µM;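 active means every valid replicate shows activation above 250% relative to neutral control wells; inactive means the rest, any valid replicate at or below 250%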;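 further: OY570 slx delta 5 strain wells were the positive control but not used for scaling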
# HIF act – HIF pathway transcriptional activators, primary screen, cell-based, U2OS HRE-luciferase, luminescence. U2OS HRE-luciferase reporter; normalized: DMSO 0%, desferrioxamine 100%. hit rate 0.32% among 300,000. activation, % at 7.5 µM (by protocol). AID 1910, 2009;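 active means mean activation of at least 10% of the iron chelator positive control signal, with at least half of replicates also reaching 10%; inconclusive means mean and replicate majority disagree about reaching 10%; inactive means mean and most replicates under 10%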
# ALR inh – inhibitors of human ALR sulfhydryl oxidase, primary screen, biochemical, H2O2 detection, HRP-luminol luminescence, single point. hit rate 3.8% among 290,000. FAD-linked sulfhydryl oxidase ALR (Homo sapiens), P55789. AID 485317, 2010. purified ALR, DTT oxidation. inhibition, % (concentration not given with the values);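 active means mean replicate inhibition above about 79%, with every replicate also reaching it, limit read from the data; inconclusive means only one of the two criteria met; inactive means mean below limit and not every replicate reaching it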
# Target sequence (P55789 whole entry, looked up): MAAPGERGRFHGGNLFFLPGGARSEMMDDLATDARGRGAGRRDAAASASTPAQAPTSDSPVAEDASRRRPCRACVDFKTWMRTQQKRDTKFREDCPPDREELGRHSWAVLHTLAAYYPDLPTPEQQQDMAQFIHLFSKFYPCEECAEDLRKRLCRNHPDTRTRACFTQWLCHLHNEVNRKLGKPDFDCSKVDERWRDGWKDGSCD
# * marks the source's active call; other numbers are inactive results; u = inconclusive; x = not tested or not shown. Compounds with a hit are over-represented: about 5.3% of the library has one in this group of screens.
SMILES,M18AAP inhibitor,Mot1-301 SUMO,HIF act,ALR inh
CCOC(=O)C(=O)N1CCC(C(=O)OCC)CC1,-9.8,14.4,1.5,-4.8
NS(=O)(=O)c1ccc(CNC(=O)c2ccc(C(=O)c3ccccc3)cc2)cc1,x,6.7,x,-0.1
Nc1nc(-c2ccc3c(c2)CCO3)cs1,3.4,-14.6,-1.1,97.4*
COc1ccc(Cn2ccnc2SCC(=O)Nc2cccc(NC(C)=O)c2)cc1,0.6,-29.5,-0.7,98.2*
CCOc1ccc2nc(NC(=O)C3CSC4(C)CCC(=O)N34)sc2c1 (configuration not stated),x,-8.2,x,-0.8
C#CCn1c(=NC(=O)c2cccs2)sc2cccc(OC)c21,-2.8,-8.7,3.2,-1.9
Cn1c2ccccc2c2cc(/C=C(\NC(=O)c3ccccc3)C(=O)O)ccc21,13.3,112.6,x,85.7*
COC(CN(C(=O)CCl)C(C(=O)NC1CCCCC1)c1ccc(Cl)cc1)OC (configuration not stated),-4.0,79.4,63.0*,0.0
Cc1ccc(S(=O)(=O)/N=C2/C=C(Sc3ncn[nH]3)C(=O)c3ccccc32)c(C)c1,37.7*,-5.3,x,-5.2
COc1ccc(-n2ccnc(SCC(=O)NCc3ccccc3Cl)c2=O)cc1,5.8,7.3,-0.1,99.2*
CN(C(=O)CSc1ncccc1C(=O)O)c1ccccc1,-11.0,2.4,-0.5,-2.3
COc1cc(C(=O)Oc2cc(C)cc(C)c2)cc(OC)c1OC,-0.5,6.8,-0.4,-0.5
Cc1cccc(C(=O)N/N=C/c2coc3ccccc3c2=O)c1,1.4,6.0,0.8,88.6*
COc1ccc(N2C(=O)CCC(C(=O)NCCCN3CCC(C)CC3)C2c2ccc(OC)c(OC)c2)cc1 (configuration not stated),-1.4,-4.2,-0.5,-9.6
c1ccc(OCCN2CCN(C(c3ccccc3)c3ccccc3)CC2)cc1,-7.2,-13.4,-11.3,-3.3
O=C(NCc1n[nH]c(=S)n1-c1ccc(Br)cc1)c1ccc(S(=O)(=O)N2CCCCC2)cc1,8.6,-9.1,0.0,38.7
CN(C)c1ccc(Nc2ncnc3ccc(Br)cc23)cc1,-0.5,20.0,6.6,x
O=c1c([N+](=O)[O-])c(O)c2ccccc2n1Cc1ccccc1,11.1,11.5,0.0,98.7*
Cc1ccc(N=C2C(=S)N(c3ccc(C)cc3)C(=N)N2/N=C/c2ccc(Cl)cc2)cc1,0.4,x,4.6,95.8*
CC(C)n1c(=S)[nH]c2scc(-c3cccs3)c2c1=O,7.0,-17.3,0.0,89.8*
CCOC(=O)Cc1cc(=O)n2[nH]c(C)c(-c3ccc(OC)cc3)c2n1,-14.1,3.9,-0.5,91.3*
COc1ccc(/C=C2/C(=O)N(c3c(F)c(F)c(F)c(F)c3F)N=C2C)cc1,15.8,-7.2,-13.5,90.2*
CN1CCN(C(=O)CCNC(=O)Cn2ccc3ccccc3c2=O)CC1,6.4,0.1,0.3,-10.6
COc1cccc(/C=N/NC(=O)c2ccc(COc3ccc(Cl)cc3Cl)o2)c1,-1.2,321.8*,x,-8.6
C=CCn1c(=S)[nH]c2cc(C(=O)Nc3ccc(F)cc3)ccc2c1=O,-1.2,-6.3,-0.4,-2.5
SMILES,M18AAP inhibitor,Mot1-301 SUMO,HIF act,ALR inh
Cc1ccc([N+](=O)[O-])cc1S(=O)(=O)Nc1ccc(OCC(=O)N2CCOCC2)cc1,-4.2,-19.2,-0.2,-3.3
CCCCCCn1c2c(c(=N)c3c1CCC3)CCC2,-7.9,11.6,-0.1,99.3*
O=C(CSC1=NCCS1)Nc1ccc(S(=O)(=O)N2CCCCCC2)cc1,-0.4,-16.2,-1.6,98.3*
Cc1ccc(-c2c3c(nc4sc(C(N)=O)c(N)c24)CCCC3)o1,5.4,15.5,0.3,x
Cc1sc2nc(SCC(=O)C(C)(C)C)n(Cc3ccco3)c(=O)c2c1C,-14.6,406.0,1.5,-7.1
O=C(C[n+]1ccccc1)N/N=C/c1cc(Br)cc(Br)c1O,5.2,-17.7,-8.6,61.2
CCc1ccc(CN(C(=O)COc2c(C)cccc2C)C2CCS(=O)(=O)C2)cc1 (configuration not stated),-7.4,-14.7,-0.1,-17.5
C=CCn1c(SCC(=O)Nc2ccc(NC(=O)c3ccco3)c(OC)c2)nnc1-c1ccncc1,18.4,-21.9,-0.5,99.1*
O=C(c1ccccc1F)N1CCN=C1c1ccccc1,4.3,-1.0,-0.8,-3.1
C=CCn1c(COc2ccc(F)cc2)nnc1SC(C)C(=O)NCC1CCCO1 (configuration not stated),x,-0.5,x,-6.0
CC1(C)Oc2ccc3ccc(=O)oc3c2/C(=C/NNC(N)=S)C1=O,13.4,-8.3,-1.4,87.8*
Oc1ccc(N=Nc2ccccc2-c2nn[nH]n2)c(O)c1,33.9*,-22.1,-0.4,x
COCCN(C(=O)c1ccccc1OC1CCN(S(C)(=O)=O)CC1)C(C)C,5.9,-4.4,-0.2,-3.4
CCC(C)Sc1ccc(-c2nc3cnccn3c2NC2CCCCC2)cc1 (configuration not stated),x,-15.6,-5.1,x
CCCOc1ccc(C(=O)NC(=S)NNC(=O)c2c(-c3ccccc3)noc2C)cc1,-5.2,7.2,0.1,99.8*
COc1cccc(CN(C)C(=O)CSC(C)C(=O)Nc2cc(C)on2)c1OC (configuration not stated),x,0.7,0.0,-3.4
CCCCc1nc2sc3c(c2c(=O)[nH]1)CC(C)(C)OC3,x,-12.0,0.1,-2.0
O=C(NCCNc1ccc([N+](=O)[O-])cc1)c1ccccc1F,-7.8,231.9,-10.3,-2.6
CN1CCN(C(=O)c2cnn(-c3ccccc3)c2NC(=O)c2ccccc2Br)CC1,-4.4,331.4*,-21.1,14.2
Cc1nn(-c2ccccc2)c2sc(-c3n[nH]c(=S)o3)cc12,0.5,127.7,-0.3,97.8*
Nc1ccc(N2CCN(CCCCN3C(=O)C4CCCN4C3=O)CC2)cc1 (configuration not stated),13.3,160.1,x,99.2*
Cc1ccc(N=C2C(=O)Nc3ccccc32)cc1,0.7,-5.8,-0.2,46.6
N#C/C(=C\c1ccc(N2CCOCC2)o1)C(=O)NCCc1ccccc1,7.2,76.1,0.0,88.7*
CCCN1CCc2nc(SCC(=O)Nc3ccc(C)c(Cl)c3)[nH]c(=O)c2C1,25.6,1.7,-0.2,98.1*
Cn1c(N)cc(=O)n(Cc2ccccc2)c1=O,1.2,5.3,-3.8,99.0*
COc1cc(C(=O)Nc2ccc(N(C)C)cc2)cc(OC)c1OC,-15.5,-0.6,3.5,99.4*
CS(=O)(=O)c1ccc(C(=O)NCC2(N3CCOCC3)CCCCC2)cc1,x,-4.7,x,-6.3
NC(CSS(=O)(=O)O)=NCCC12CC3CC(CC(O)(C3)C1)C2,17.6,-23.6,-0.9,84.8*
